Measurements as given in PubChem BioAssay (NCI).
Where “and” joins values, the source holds several entries; their conditions need not be identical. Equal entries are not always repeated. This is part of a sample that, as a whole, favours compounds with a hit. Of some 83,000 tested, about 20% had one in any assay.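 Growth was measured after 48 h exposure to one concentration of compound in 96-well plates. Values under 10 count as active.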 Unmarked numbers belong to inactive results. Calls of active or inactive are those of the source.

How the values were obtained:
Assay in all cases: NCI-60 one-dose screen, 48 h (100 = growth as untreated, 0 = no growth, -100 = all killed)
Conditions in all cases: 10 µM unless noted
NCI-H23 lung = system: NCI-H23 lung
NCI-H226 lung = system: NCI-H226 lung
NCI-H322M lung = system: NCI-H322M lung
HOP-62 NSCLC = system: HOP-62 NSCLC
NCI-H460 lung = system: NCI-H460 lung
HOP-92 NSCLC = system: HOP-92 NSCLC
NCI-H522 lung = system: NCI-H522 lung
A549/ATCC NSCLC = system: A549/ATCC NSCLC
786-0 renal = system: 786-0 renal
COLO 205 colon = system: COLO 205 colon
DU-145 prostate = system: DU-145 prostate
K-562 leukemia = system: K-562 leukemia
MALME-3M melanoma = system: MALME-3M melanoma
MDA-MB-231 breast = system: MDA-MB-231 breast
RXF 393 renal = system: RXF 393 renal
SF-268 CNS = system: SF-268 CNS
SF-295 CNS = system: SF-295 CNS
SF-539 CNS = system: SF-539 CNS
UACC-257 melanoma = system: UACC-257 melanoma
M14 melanoma = system: M14 melanoma

Row | SMILES | growth (NCI-H23 lung) | growth (NCI-H226 lung) | growth (NCI-H322M lung) | growth (HOP-62 NSCLC) | growth (NCI-H460 lung) | growth (HOP-92 NSCLC) | growth (NCI-H522 lung) | growth (A549/ATCC NSCLC) | growth (786-0 renal) | growth (COLO 205 colon) | growth (DU-145 prostate) | growth (K-562 leukemia) | growth (MALME-3M melanoma) | growth (MDA-MB-231 breast) | growth (RXF 393 renal) | growth (SF-268 CNS) | growth (SF-295 CNS) | growth (SF-539 CNS) | growth (UACC-257 melanoma) | growth (M14 melanoma)
1 | N#Cc1c(-c2cccc(F)c2)cc(-c2cccnc2)[nH]c1=O | 105% | 101% | 101% | 95.7% | 109% | 110% | 90.1% | 101% | 97.6% | 108% | 107% | 95.3% | 103% | 104% | 112% | 103% | 102% | 99.3% | 112% | 102%
2 | CCN1C(=S)N(CC)C2C1NC(=S)N2/N=C/C=C/c1ccccc1 (stereo not given) | 58.5% | 64.5% | 51.1% | 44.4% | 12.4% | 62.2% | -7.6% (active) | 37.6% | 40.9% | 33.4% | 30.6% | 15.5% | 28% | 52.7% | 2.31% (active) | 55.6% | 19.6% | 11.4% | 41.7% | 24.8%
3 | C=C(CNCCc1ccc(O)cc1)[C@@H]1CC[C@]2(CO)CC[C@]3(C)[C@H](CC[C@@H]4[C@@]5(C)CCC(NCCc6ccc(O)cc6)C(C)(C)[C@@H]5CC[C@]43C)[C@@H]12 (stereo not given in full) | -78.2% (active) | -61% (active) | -90.6% (active) | -90.7% (active) | -79.4% (active) | -88.4% (active) | -73.1% (active) | -82.4% (active) | -89.9% (active) | -91.1% (active) | -98.6% (active) | -72.9% (active) | -88.2% (active) | -87.1% (active) | -91.2% (active) | -81.5% (active) | -92.9% (active) | -88.2% (active) | -80.5% (active) | -85.4% (active)
4 | COc1ccc(-c2[nH]c3ccccc3c2-c2ccc(OC)cc2)cc1 | 53% | 112% | 84.2% | 51.9% | 43.2% | 42.6% | 55.6% | 75.7% | 51.7% | 75.3% | -30.6% (active) | 3.69% (active) | 73.3% | 52.6% | 51.9% | 61.4% | 50.2% | 45.3% | 72% | 34.9%
5 | COc1ccc(/C=N\Nc2nc(SCC(C)C)nc(-c3ccc(OC)cc3)c2C#N)cc1 | 57.2% | -14.8% (active) | 22.5% | -2.99% (active) | -11.1% (active) | 15.1% | 54% | 11.4% | -48.2% (active) | 50.1% | 65.2% | 74.6% | 60.1% | 43.5% | 34.5% | 50.9% | -5.63% (active) | 52.6% | 88.1% | 77.6%
6 | Nc1ccc(S(=O)(=O)c2ccc(N)cc2)cc1 | 99.8% and 99.3% | 92.2% and 103% | 96.7% and 81.5% | 107% | 109% and 102% | 70.4% and 87% | 110% and 94.6% | 98.5% | 103% and 112% | 115% and 95.2% | 115% and 113% | 104% and 144% | 109% and 121% | 108% and 112% | 104% and 108% | 112% and 108% | 94.4% | 103% and 97.6% | 103% and 93.4% | 101% and 97.5%
7 | FC(F)(F)Sc1ccc(/C=C/c2cc(/C=C/c3ccc(SC(F)(F)F)cc3)n(-c3ccccc3)n2)cc1 | 103% | 89.5% | 93.7% | 90.8% | 99.8% | 87.3% | 89.4% | 89.5% | 91.8% | 92.8% | 108% | 91% | 98.8% | 89.5% | 113% | 91% | 96.6% | 98.1% | 86.4% | 95.2%
8 | Nc1nc2c(s1)CCc1cn(S(=O)(=O)c3ccccc3)cc1-2 | 94.5% and 104% | 82.9% | 93.7% and 114% | 91.5% and 112% | 95.1% and 101% | 63.3% | 82.4% and 92.9% | 78.5% and 101% | 92.7% and 104% | 106% and 108% | 100% and 114% | 88.6% and 88.2% | 107% and 98% | 80.5% and 112% | 100% and 110% | 80.6% and 97.7% | 94.6% and 106% | 90.9% and 97.8% | 86.6% and 112% | 90.4% and 101%
9 | Cc1c(CC(=O)OCCO)cc(-c2ccc(Cl)cc2)n1-c1ccccc1 | 82.3% | 93.9% | 106% | 95% | 104% | 97.4% | 82.6% | 94% | 102% | 109% | 102% | 70.5% | 103% | 95.4% | 107% | 94.5% | 96.6% | 101% | 98.9% | 109%
10 | C#CCOCC1CN(C)C(=O)O1 (stereo not given) | 111% | 103% | 114% | 131% | 103% | 97.8% | 99.7% | 93.7% | 110% | 123% | 107% | 101% | 110% | 110% | 131% | 113% | 105% | 102% | 104% | 107%
11 | CNC(=O)c1cc(Oc2ccc3nc(NC(=O)Nc4ccc(C(F)(F)F)cc4)sc3c2)ccn1 | 63.4% | 85.6% | 80.5% | 67.4% | 33.4% | 74.4% | 42.4% | 1.79% (active) | 35.4% | 58.7% | 48.9% | 76.3% | 20.8% | 63.5% | 85.5% | 65% | 63.2% | 82.2% | 86.7% | 35.8%
12 | O=C(Nc1ncc(Cc2cccc(C(F)(F)F)c2)s1)c1ccc(-n2cnnn2)cc1 | 55% | 69.3% | 86.1% | 104% | 30.5% | 86.2% | 54.5% | 34.4% | 66.1% | 121% | 60.3% | 21% | 62.6% | 96.9% | 103% | 55.4% | 32.2% | 47.9% | 46.8% | 41.4%
13 | C[C@@H]1CC[C@@H]2[C@@H]1[C@H](OC(=O)/C=C/c1ccccc1)[C@]1(c3ccccc3)C[C@@H](NC(=O)CO)[C@@]2(C)O1 | 97.7% | 88.8% | 98.2% | 96.8% | 105% | 65.5% | 82.3% | 95% | 101% | 99.7% | 107% | 84.4% | 98.6% | 96.9% | 83.2% | 93.6% | 93.8% | 97.9% | 93% | 105%
